Experimental data published in the supplement of paper PMC10849652.
The full data set covers some 7,900 targets. This sample favours those with a hit. About 0.6% of all pairs of compound and target were hits.

Legend:
Assay in all cases: log2 fold change, soluble protein after heating vs DMSO (PISA); higher = thermal stabilisation; K562 cells, 10 uM, 30 min; active = over 0.2 and 3.5 SD of the protein, either way, in both replicates (recomputed)
erlotinib = compound: C#Cc1cccc(Nc2ncnc3cc(OCCOC)c(OCCOC)cc23)c1 [erlotinib]
Method in brief: (§1)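 Soluble protein was defined as the supernatant after 21,000xg for 90 min. It came from K562 cells at 2×10^6 cells/mL given 10 μM compound for 30 min, heated in aliquots for 3 min across 48°C-58°C, pooled, and extracted in PBS with 0.5% NP-40 at 4°C, and was quantified by TMTpro 16plex LC-MS/MS with equalised channel sums. Thermal stability against control samples, from duplicates, is reported as log2 fold change.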

[1] = compound: C/C(=N\NC(=O)C1=CC(=CC=C1)S(=O)(=O)N2CCOCC2)/C3=C(C=CC(=C3)Cl)O
Method in brief: as §1

[2] = compound: C1=CC(=C(C=C1Cl)C2=NC3=NC=CN=C3C(=N2)NC4=CC=NC=C4)F
Method in brief: as §1

[3] = compound: C1=CC(=CC=C1C2=NC3=C(N2)C=C(C=C3)C(=O)N)OC4=CC=C(C=C4)Cl
Method in brief: as §1

[4] = compound: C1=CC2=C(C=CC(=C2)/C=C\3/C(=O)NC(=NCC4=CC=CS4)S3)N=C1
Method in brief: as §1

[5] = compound: C1=CC2=NC=CN=C2C=C1/C=C/3\C(=O)NC(=O)S3
Method in brief: as §1

[6] = compound: C1=CC=C(C=C1)C2=NC(=C(N2)C3=CC=NC=C3)C4=CC(=C(C=C4)Cl)O
Method in brief: as §1

[7] = compound: C1=CC=C2C(=C1)C3=NNC4=CC=CC(=C43)C2=O
Method in brief: as §1

[8] = compound: C1CCN(C1)C(=O)NC2=CC=CC(=C2)NC3=NC=C(C(=N3)NCCC4=CN=CN4)Br
Method in brief: as §1

[9] = compound: C1CN(CCC1(CC2=CC=C(C=C2)Cl)N)C3=NC=NC4=C3C=CN4
Method in brief: as §1

IRAK-1-4 Inhibitor I = compound: C1COCCN1CCN2C3=CC=CC=C3N=C2NC(=O)C4=CC(=CC=C4)[N+](=O)[O-] [IRAK-1-4 Inhibitor I]
Method in brief: as §1

ibrutinib = compound: C=CC(=O)N1CCC[C@@H](n2nc(-c3ccc(Oc4ccccc4)cc3)c3c(N)ncnc32)C1 [ibrutinib]
Method in brief: as §1

[10] = compound: CC(=O)c1cnc2ccc(-c3cc(Cl)c(O)c(Cl)c3)nc2c1N[C@H]1CC[C@H](CN(C)C)CC1
Method in brief: as §1

ralimetinib = compound: CC(C)(C)Cn1c(N)nc2ccc(-c3[nH]c(C(C)(C)C)nc3-c3ccc(F)cc3)nc21 [ralimetinib]
Method in brief: as §1

[11] = compound: CC(C)(O)CC(=O)NCCn1ccc2ncnc(Nc3ccc(Oc4cccc(C(F)(F)F)c4)c(Cl)c3)c21
Method in brief: as §1

[12] = compound: CC(C)C1=C2N=C(C=C(N2N=C1)NCC3=CC=CC=C3)NCCCCCCN
Method in brief: as §1

[13] = compound: CC(C)C[C@@H](C=O)NC(=O)[C@H](CC(C)C)NC(=O)[C@H](CC(C)C)NC(=O)OCc1ccccc1
Method in brief: as §1

pinometostat = compound: CC(C)N(C[C@H]1O[C@@H](n2cnc3c(N)ncnc32)[C@H](O)[C@@H]1O)[C@H]1C[C@@H](CCc2nc3cc(C(C)(C)C)ccc3[nH]2)C1 [pinometostat]
Method in brief: as §1

[14] = compound: CC1=C(C(CC(=O)N1)C2=CC=C(C=C2)C(F)(F)F)C(=O)NC3=C(C=C4C(=C3)C=NN4)F
Method in brief: as §1

[15] = compound: CC1=C(C2=C(C=C1)C(=O)C3=CC=CC=C3N2CCCN)C
Method in brief: as §1

Measured: log2 fold change

EFCAB14 (UniProt O75071)
inactive: erlotinib 0.051 | [1] -0.053 | [2] 0.013 | [3] 0.024 | [4] -0.049 | [5] 0.033 | [6] 0.159 | [7] -0.119 | [8] 0.044 | [9] -0.032 | IRAK-1-4 Inhibitor I -0.016 | ibrutinib 0.043 | [10] -0.196 | ralimetinib 0.135 | [11] -0.009 | [12] -0.127 | [13] -0.063 | pinometostat -0.061 | [14] -0.035 | [15] 0.006

ELF1 (UniProt P32519)
Sequence of UniProt P32519 (P32519 whole entry, looked up): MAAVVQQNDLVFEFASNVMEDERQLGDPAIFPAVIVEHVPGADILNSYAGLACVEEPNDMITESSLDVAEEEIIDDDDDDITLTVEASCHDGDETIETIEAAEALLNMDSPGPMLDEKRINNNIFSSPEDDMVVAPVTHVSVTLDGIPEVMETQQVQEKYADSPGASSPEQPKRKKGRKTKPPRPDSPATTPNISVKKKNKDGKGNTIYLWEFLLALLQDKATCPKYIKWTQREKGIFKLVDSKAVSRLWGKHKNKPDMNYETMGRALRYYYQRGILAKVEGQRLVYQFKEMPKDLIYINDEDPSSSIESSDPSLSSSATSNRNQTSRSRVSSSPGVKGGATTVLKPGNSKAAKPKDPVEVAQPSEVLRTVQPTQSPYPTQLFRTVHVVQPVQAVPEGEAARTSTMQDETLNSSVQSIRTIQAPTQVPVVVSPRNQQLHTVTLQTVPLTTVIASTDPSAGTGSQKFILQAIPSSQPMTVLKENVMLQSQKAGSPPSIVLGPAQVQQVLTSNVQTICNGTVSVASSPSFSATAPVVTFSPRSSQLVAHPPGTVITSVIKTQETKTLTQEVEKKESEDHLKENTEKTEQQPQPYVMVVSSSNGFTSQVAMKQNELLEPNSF
inactive: erlotinib -0.016 | [1] -0.052 | [2] 0.068 | [3] 0.028 | [4] -0.003 | [6] 0.082 | [7] -0.091 | [8] 0.013 | [9] -0.092 | IRAK-1-4 Inhibitor I -0.12 | [10] 0.143 | ralimetinib 0.186 | [12] -0.072 | [13] -0.076 | pinometostat 0.053 | [14] -0.22 | [15] -0.473
active: [11] -0.567

FAM160B1 (UniProt Q5W0V3)
active: [12] -0.285
inactive: erlotinib 0.034 | [1] 0.085 | [2] 0.012 | [3] -0.007 | [4] 0.019 | [5] 0.037 | [6] -0.005 | [7] 0 | [8] -0.035 | [9] -0.021 | IRAK-1-4 Inhibitor I 0.019 | ibrutinib 0.012 | [10] 0.03 | ralimetinib 0.005 | [11] -0.05 | [13] 0.019 | pinometostat -0.019 | [14] -0.036 | [15] -0.051

EIF2AK1 (UniProt Q9BQI3)
Sequence of UniProt Q9BQI3 (Q9BQI3 whole entry, looked up): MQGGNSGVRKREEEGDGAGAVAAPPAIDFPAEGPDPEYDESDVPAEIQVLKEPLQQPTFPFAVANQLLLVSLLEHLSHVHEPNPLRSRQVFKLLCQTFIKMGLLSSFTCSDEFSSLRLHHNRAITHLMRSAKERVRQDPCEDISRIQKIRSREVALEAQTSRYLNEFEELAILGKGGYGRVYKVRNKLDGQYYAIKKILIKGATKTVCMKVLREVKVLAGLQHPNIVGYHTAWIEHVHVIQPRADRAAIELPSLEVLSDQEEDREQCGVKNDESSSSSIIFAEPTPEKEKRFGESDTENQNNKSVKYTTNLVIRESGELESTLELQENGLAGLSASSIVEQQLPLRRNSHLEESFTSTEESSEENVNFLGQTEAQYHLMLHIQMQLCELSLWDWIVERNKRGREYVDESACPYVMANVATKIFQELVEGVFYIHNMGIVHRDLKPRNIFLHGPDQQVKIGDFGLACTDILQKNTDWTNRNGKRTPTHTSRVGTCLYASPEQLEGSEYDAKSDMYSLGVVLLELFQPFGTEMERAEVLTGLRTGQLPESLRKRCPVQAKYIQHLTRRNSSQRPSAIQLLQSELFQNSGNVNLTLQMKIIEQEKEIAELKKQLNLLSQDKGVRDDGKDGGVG
active: [13] 0.279
inactive: erlotinib -0.002 | [1] 0.006 | [2] -0.042 | [3] 0 | [4] -0.029 | [5] -0.114 | [6] -0.029 | [7] 0.021 | [8] -0.007 | [9] 0.012 | IRAK-1-4 Inhibitor I -0.016 | ibrutinib 0.018 | [10] 0.035 | ralimetinib -0.011 | [11] 0.056 | [12] 0.023 | pinometostat 0.031 | [15] -0.114

FADS3 (UniProt Q9Y5Q0)
Sequence of UniProt Q9Y5Q0 (Q9Y5Q0 whole entry, looked up): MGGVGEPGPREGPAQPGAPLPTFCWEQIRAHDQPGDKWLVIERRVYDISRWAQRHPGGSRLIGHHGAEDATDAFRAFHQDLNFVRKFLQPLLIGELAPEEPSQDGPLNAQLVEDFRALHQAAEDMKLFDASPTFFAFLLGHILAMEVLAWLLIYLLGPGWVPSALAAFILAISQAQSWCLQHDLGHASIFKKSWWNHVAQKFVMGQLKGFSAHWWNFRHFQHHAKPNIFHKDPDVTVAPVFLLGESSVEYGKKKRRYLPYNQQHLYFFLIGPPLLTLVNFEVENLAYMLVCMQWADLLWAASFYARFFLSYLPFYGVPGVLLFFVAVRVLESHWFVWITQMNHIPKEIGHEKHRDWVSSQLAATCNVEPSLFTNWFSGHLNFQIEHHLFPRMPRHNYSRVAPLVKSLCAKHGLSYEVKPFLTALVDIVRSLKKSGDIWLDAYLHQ
inactive: erlotinib 0.03 | [1] -0.005 | [2] 0.104 | [3] 0.017 | [4] 0.064 | [5] 0.058 | [6] 0.04 | [7] 0.001 | [8] -0.055 | [9] 0.05 | IRAK-1-4 Inhibitor I 0.029 | ibrutinib 0.018 | [10] -0.031 | ralimetinib -0.064 | [11] -0.121 | [12] -0.011 | [13] 0.102 | pinometostat 0.038 | [14] -0.033 | [15] 0.054

FAM117A (UniProt Q9C073)
active: [4] -0.279 | [10] -0.833
inactive: erlotinib 0.127 | [1] 0.054 | [2] -0.056 | [3] 0.053 | [5] -0.101 | [6] -0.041 | [7] -0.129 | [8] -0.143 | [9] -0.121 | IRAK-1-4 Inhibitor I -0.004 | ibrutinib 0.001 | ralimetinib -0.125 | [11] -0.068 | [12] -0.102 | [13] 0.126 | pinometostat -0.003 | [14] 0.042 | [15] 0.011

FAM117B (UniProt Q6P1L5)
Sequence of UniProt Q6P1L5 (Q6P1L5 whole entry, looked up): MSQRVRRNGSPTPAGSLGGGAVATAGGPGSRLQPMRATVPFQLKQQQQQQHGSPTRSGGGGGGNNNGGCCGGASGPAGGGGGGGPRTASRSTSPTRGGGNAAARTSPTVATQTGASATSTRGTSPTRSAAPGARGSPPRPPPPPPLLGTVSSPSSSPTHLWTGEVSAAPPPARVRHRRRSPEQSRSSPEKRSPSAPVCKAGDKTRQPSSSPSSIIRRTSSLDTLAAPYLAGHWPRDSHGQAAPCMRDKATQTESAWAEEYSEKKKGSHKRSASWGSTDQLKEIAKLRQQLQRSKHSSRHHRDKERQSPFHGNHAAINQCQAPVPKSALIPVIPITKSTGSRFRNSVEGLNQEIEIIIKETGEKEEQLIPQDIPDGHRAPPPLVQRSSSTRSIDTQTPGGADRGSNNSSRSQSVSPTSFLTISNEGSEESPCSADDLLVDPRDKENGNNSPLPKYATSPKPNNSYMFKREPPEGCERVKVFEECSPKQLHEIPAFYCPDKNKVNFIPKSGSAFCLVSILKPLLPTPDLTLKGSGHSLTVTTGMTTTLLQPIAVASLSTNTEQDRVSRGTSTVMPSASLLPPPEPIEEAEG
inactive: erlotinib 0.088 | [1] 0.053 | [2] -0.134 | [3] 0.079 | [4] 0.098 | [6] 0.151 | [7] 0.099 | [8] 0.165 | [9] 0.09 | IRAK-1-4 Inhibitor I 0.238 | [10] -0.593 | ralimetinib -0.177 | [11] -0.255 | [12] 0.144 | [13] 0.016 | pinometostat -0.175 | [15] 0.037

EVC2 (UniProt Q86UK5)
inactive: erlotinib -0.01 | [1] -0.044 | [2] -0.013 | [3] -0.035 | [4] -0.069 | [5] -0.019 | [6] -0.002 | [7] 0.061 | [8] -0.042 | [9] -0.117 | IRAK-1-4 Inhibitor I 0.052 | ibrutinib 0.032 | [10] -0.061 | ralimetinib -0.15 | [11] 0.038 | [12] 0.064 | [13] 0.038 | pinometostat -0.011 | [14] 0.091 | [15] -0.014

EGR1 (UniProt P18146)
inactive: erlotinib -0.105 | [1] 0.001 | [2] 0.071 | [3] 0.176 | [4] 0.208 | [5] 0.088 | [6] -0.28 | [7] -0.474 | [8] 0.118 | [9] -0.121 | ibrutinib 0 | ralimetinib 0.042 | [11] 0.044 | [12] -0.452 | [13] 0.153 | [14] 0.188 | [15] -0.472
active: [10] -1.07

DHCR7 (UniProt Q9UBM7)
inactive: erlotinib 0.113 | [1] 0.041 | [2] -0.095 | [3] -0.056 | [4] 0.071 | [5] 0.022 | [6] 0.038 | [7] -0.003 | [8] -0.037 | IRAK-1-4 Inhibitor I -0.045 | ibrutinib -0.091 | [10] -0.085 | ralimetinib 0.056 | [11] 0.067 | [12] -0.021 | [13] 0.011 | pinometostat 0.199 | [14] 0.037 | [15] 0.15
active: [9] 0.623

DDX27 (UniProt Q96GQ7)
Sequence of UniProt Q96GQ7 (Q96GQ7 whole entry, looked up): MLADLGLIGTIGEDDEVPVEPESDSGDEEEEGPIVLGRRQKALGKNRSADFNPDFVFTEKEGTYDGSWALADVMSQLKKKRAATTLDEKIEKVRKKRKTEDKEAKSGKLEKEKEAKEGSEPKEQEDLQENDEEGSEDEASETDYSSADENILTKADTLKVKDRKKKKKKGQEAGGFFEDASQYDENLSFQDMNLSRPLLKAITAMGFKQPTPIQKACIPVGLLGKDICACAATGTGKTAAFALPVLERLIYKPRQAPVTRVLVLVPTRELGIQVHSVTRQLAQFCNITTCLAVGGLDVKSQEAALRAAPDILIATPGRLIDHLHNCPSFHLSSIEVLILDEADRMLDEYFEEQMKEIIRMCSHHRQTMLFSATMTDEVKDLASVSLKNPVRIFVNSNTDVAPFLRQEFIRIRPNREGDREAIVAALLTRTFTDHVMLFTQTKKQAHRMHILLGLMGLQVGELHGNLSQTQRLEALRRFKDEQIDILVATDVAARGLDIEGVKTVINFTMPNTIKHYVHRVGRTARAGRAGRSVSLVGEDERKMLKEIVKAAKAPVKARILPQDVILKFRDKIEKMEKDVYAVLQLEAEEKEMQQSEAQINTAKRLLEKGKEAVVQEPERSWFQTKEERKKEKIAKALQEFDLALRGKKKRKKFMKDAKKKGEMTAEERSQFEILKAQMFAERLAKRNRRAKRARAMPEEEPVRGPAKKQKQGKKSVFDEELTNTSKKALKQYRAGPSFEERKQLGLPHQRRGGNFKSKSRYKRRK
inactive: erlotinib 0.104 | [1] -0.116 | [2] -0.287 | [3] 0.015 | [4] 0.059 | [6] -0.039 | [7] 0.025 | [8] -0.064 | [9] -0.259 | IRAK-1-4 Inhibitor I -0.037 | [10] 0.115 | ralimetinib 0.04 | [11] 0.106 | [12] -0.177 | [13] 0.104 | pinometostat 0.311 | [14] -0.344 | [15] -0.351

CUX1 isoform 3 (UniProt P39880)
inactive: erlotinib 0.013 | [1] 0 | [2] 0.034 | [3] -0.015 | [4] -0.008 | [5] 0.11 | [6] -0.074 | [7] 0.01 | [8] -0.003 | [9] 0.092 | IRAK-1-4 Inhibitor I 0.019 | ibrutinib -0.033 | [10] -0.032 | ralimetinib -0.065 | [11] -0.047 | [12] 0.008 | [13] 0.116 | pinometostat -0.018 | [14] 0.015 | [15] 0.153

EZH2 isoform 2 (UniProt Q15910)
Sequence of UniProt Q15910 (Q15910 whole entry, looked up): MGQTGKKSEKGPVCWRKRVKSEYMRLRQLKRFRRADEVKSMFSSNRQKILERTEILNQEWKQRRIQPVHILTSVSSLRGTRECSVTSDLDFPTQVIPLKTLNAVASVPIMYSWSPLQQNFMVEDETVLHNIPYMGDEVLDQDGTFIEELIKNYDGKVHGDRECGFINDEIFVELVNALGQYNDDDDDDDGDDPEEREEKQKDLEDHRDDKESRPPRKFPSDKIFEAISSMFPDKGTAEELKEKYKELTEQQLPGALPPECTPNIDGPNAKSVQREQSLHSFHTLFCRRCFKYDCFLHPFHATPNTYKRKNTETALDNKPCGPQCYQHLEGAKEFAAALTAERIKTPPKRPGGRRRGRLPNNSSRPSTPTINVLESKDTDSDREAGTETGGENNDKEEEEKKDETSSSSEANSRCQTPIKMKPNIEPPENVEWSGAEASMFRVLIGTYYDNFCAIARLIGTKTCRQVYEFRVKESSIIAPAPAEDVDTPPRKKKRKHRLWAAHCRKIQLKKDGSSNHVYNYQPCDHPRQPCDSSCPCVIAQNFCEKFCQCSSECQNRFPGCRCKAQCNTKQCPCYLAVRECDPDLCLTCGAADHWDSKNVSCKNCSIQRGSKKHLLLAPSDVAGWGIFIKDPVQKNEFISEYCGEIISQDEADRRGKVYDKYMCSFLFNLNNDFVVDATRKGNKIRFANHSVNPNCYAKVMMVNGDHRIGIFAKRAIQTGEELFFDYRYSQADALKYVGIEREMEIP
inactive: erlotinib -0.036 | [1] 0.129 | [2] 0.163 | [3] 0.084 | [4] 0.046 | [5] 0.048 | [7] 0.054 | [8] -0.106 | [9] -0.062 | IRAK-1-4 Inhibitor I -0.247 | ibrutinib -0.114 | [10] 0.115 | [11] -0.041 | [12] -0.239 | pinometostat 0.068 | [15] -0.11

EXOSC10 (UniProt Q01780)
Sequence of UniProt Q01780 (Q01780 whole entry, looked up): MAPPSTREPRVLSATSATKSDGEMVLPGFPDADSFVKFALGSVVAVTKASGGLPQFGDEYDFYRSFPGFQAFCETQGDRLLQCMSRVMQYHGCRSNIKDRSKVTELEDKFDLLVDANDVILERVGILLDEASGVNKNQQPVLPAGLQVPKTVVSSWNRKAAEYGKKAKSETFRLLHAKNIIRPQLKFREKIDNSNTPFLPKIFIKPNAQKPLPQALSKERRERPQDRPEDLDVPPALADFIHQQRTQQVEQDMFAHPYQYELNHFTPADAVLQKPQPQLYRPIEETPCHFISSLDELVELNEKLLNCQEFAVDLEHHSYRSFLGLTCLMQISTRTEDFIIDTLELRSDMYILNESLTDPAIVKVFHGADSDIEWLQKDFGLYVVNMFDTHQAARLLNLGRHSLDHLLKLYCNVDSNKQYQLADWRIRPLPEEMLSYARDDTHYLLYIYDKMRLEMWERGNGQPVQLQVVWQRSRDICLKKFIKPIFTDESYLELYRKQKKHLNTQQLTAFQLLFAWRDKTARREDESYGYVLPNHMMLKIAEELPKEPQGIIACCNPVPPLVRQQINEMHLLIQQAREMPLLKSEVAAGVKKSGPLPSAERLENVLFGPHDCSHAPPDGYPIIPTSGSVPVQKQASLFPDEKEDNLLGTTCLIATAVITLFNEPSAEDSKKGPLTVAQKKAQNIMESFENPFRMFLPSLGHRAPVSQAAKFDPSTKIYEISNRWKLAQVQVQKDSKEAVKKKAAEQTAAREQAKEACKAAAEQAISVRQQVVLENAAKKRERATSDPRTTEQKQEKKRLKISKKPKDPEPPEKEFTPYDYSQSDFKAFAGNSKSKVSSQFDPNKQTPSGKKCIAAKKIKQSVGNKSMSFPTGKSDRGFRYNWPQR
inactive: erlotinib 1.07 | [2] 0.136 | [3] 0.008 | [4] 0.078 | [5] -0.101 | [6] -0.444 | [7] -0.055 | [8] 0.052 | [9] 0.067 | IRAK-1-4 Inhibitor I 0.165 | ibrutinib 0.033 | [10] 0.026 | ralimetinib -0.261 | [11] -0.01 | [12] 0.213 | [13] 0.247 | pinometostat 0.059 | [15] 0.076
active: [1] -0.86

CTSZ (UniProt Q9UBR2)
Sequence of UniProt Q9UBR2 (Q9UBR2 whole entry, looked up): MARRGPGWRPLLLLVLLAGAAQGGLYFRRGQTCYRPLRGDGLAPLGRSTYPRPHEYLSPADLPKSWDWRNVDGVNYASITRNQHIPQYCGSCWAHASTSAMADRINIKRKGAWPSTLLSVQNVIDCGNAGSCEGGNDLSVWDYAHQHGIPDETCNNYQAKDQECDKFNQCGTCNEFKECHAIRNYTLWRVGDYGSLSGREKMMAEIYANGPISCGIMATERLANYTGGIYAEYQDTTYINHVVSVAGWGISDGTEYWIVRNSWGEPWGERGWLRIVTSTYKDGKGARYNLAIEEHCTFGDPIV
active: [12] -0.395
inactive: erlotinib 0.053 | [1] -0.025 | [2] 0.027 | [3] -0.047 | [4] -0.013 | [5] 0.023 | [6] -0.017 | [7] 0.073 | [8] 0.057 | [9] 0.09 | IRAK-1-4 Inhibitor I 0.008 | ibrutinib -0.02 | [10] 0.053 | ralimetinib -0.062 | [11] 0 | [13] 0.082 | pinometostat -0.076 | [14] 0.015 | [15] -0.036

DBNL isoform 3 (UniProt Q9UJU6)
inactive: erlotinib 0.06 | [1] 0.024 | [2] 0.034 | [3] -0.063 | [4] -0.012 | [5] 0.146 | [6] -0.008 | [7] -0.004 | [8] -0.084 | [9] -0.066 | IRAK-1-4 Inhibitor I -0.075 | ibrutinib -0.122 | [10] 0.006 | ralimetinib -0.015 | [11] -0.132 | [12] -0.136 | [13] -0.007 | pinometostat -0.044 | [14] -0.02 | [15] -0.066

DPYSL2 (UniProt Q16555)
inactive: erlotinib -0.02 | [1] -0.104 | [2] 0.099 | [3] 0.072 | [4] 0.074 | [5] 0.003 | [7] 0.055 | [8] -0.044 | [9] 0.14 | IRAK-1-4 Inhibitor I -0.003 | ibrutinib 0.092 | [10] 0.024 | [11] 0.092 | [12] 0.066 | pinometostat 0.009 | [14] -0.007 | [15] 0.01
